Measurements reported in PubChem BioAssay (NCATS).
Records with an inconclusive call do not appear. Calls of active or inactive are those of the source. Calls follow the shape of the dose curve; as a rule, active = well fitted activation curve with a large enough effect; inconclusive = small, poorly fitted or top-dose-only effect; inactive = no such curve, though single readings can be large or run the other way.

Each compound was assayed against Arylsulfatase A (Homo sapiens) (UniProt P15289) (assay: qHTS screen for enhancers of Arylsulfatase A (ASA1): LOPAC Validation Assay (AID 720538; as to activity change, positive = activation: 0% is about no effect)). Details: ASA enzyme activity, LOPAC qHTS enhancer assay; series mostly up to 57.5 µM; activity change, positive = activation: at the top concentration.
Arylsulfatase A (Homo sapiens), sequence (P15289 whole entry, looked up): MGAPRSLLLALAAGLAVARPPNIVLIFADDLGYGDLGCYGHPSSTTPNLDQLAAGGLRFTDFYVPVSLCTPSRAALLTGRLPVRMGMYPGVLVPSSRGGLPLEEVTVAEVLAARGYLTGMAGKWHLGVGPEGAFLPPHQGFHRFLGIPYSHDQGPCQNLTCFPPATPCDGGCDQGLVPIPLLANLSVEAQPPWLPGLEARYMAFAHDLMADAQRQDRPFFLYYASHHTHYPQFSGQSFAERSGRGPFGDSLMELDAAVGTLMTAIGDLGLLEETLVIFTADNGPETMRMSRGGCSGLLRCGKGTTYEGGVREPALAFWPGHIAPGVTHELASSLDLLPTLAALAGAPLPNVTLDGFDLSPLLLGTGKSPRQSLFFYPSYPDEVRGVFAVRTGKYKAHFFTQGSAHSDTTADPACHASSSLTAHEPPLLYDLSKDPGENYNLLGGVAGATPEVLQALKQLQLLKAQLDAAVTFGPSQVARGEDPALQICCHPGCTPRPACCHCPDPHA
From the text: Lysosomal storage diseases (LSDs) are caused by genetic mutations in genes encoding proteins important for normal lysosomal function. In affected patients, symptoms are usually not manifested unless the mutations result in more than 90% reduction of enzymatic activity of a specific lysosomal enzyme. […] Small molecules could function as enzyme enhancement agents by binding to and stabilizing mutant misfolded proteins in the endoplasmic reticulum (ER), allowing them to evade the ER associated degradation (ERAD), and eventually reach the lysosome. Moreover, small molecules is hypothesized to be able to enhance the residual activity of deficient lysosomal enzyme by either interacting directly with the mutant enzyme or indirectly by acting in different cellular pathways; resulting to increased levels of the mutant and partially functional protein in the lysosomal compartment.
A cell based assay in 1536 well plate format was developed to evaluate activity of the lysosomal sulfatase ASA1 enzyme. ASA1 is deficient in metachromatic leukodystrophy (MLD), an LSD characterized by progressive neurodegeneration for which specific treatment is not available. Compounds that are active may therefore have some therapeutic application for this disease. This assay was used to validate the ASA1 qHTS using the Sigma LOPAC library. In this assay increase in signal = enhanced ASA1 activity. Activation is the desired outcome for this assay.
NIH Chemical Genomics Center [NCGC]
NIH Molecular Libraries Probe Centers Network [MLPCN]
Assay Submitter (PI): Gustavo Maegawa, Johns Hopkins University School of Medicine
[2] Gieselmann V, et al. Acta Paediatr Suppl. 2008; 97: 15-21
Four microliter (~8,000 cells/well) of SV40-transformed skin fibroblasts from an MLD patient (ASA-I179S) were seeded into a 1,536 solid white plate. Cells were left to adhere for 6 hrs, followed by addition of 23 nL of compounds. Cells were incubated with compounds for 48h at 37 degree C and 5% CO2. Four microliter of 1 mM pNCS substrate/lysis buffer (0.5mM pNCS final concentration) was added and incubated for 14h at room temperature. To stop the reaction, […] of 5 N of NaOH (1N NaOH final concentration) was then added and fluorescence was measured using the ViewLux plate reader (Ex=525 nm; Em=598 nm).

Compound	outcome	activity change, positive = activation
O=C(CCCCCN1CCN(c2ccccc2-c2ccccc2)CC1)NC1CCCc2ccccc21 (stereo not given)	inactive	–
CN1CCc2ccccc2Cc2[nH]c3ccccc3c2CC1	–	-32.2% (inactive)
CCC1C(=O)OCC1Cc1cncn1C (stereo not given)	–	-15.9% (inactive)
CC(N)C(=O)OC(C)(C)Cc1ccc(Cl)cc1 (stereo not given)	–	6.34% (inactive)
C[N+](C)(CCCCCC[N+](C)(C)CCCN1C(=O)c2cccc3cccc(c23)C1=O)CCCN1C(=O)c2cccc3cccc(c23)C1=O	inactive	–
CCCC1(C)C(C#N)(C#N)C1(C#N)C#N	inactive	–
COc1cccc(C(=O)NCCN2CCN(c3ccc(Cl)cc3)CC2)c1	–	0.832% (inactive)
O=C(O)c1cc(=O)c2ccccc2[nH]1	inactive	–
O=C(c1ccc(OCCCc2cnc[nH]2)cc1)C1CC1	inactive	–
O=[N+]([O-])c1ccc(CSc2ncnc3c2ncn3[C@@H]2O[C@H](CO)[C@@H](O)[C@H]2O)cc1	inactive	–
Cc1cc(NC2CCCCC2)nc(-n2nc(C)cc2C)n1	–	13.4% (inactive)
O=C1O/C(=C/Br)CCC1c1cccc2ccccc12 (stereo not given)	–	9.2% (inactive)
CC1(C)CCC=[N+]1[O-]	–	-13.8% (inactive)
CC[C@@H](C)[C@H]1O[C@]2(CC[C@H]1C)C[C@@H]1C[C@@H](CC=C(C)[C@@H](O[C@H]3C[C@H](OC)[C@@H](O[C@H]4C[C@H](OC)[C@@H](O)[C@H](C)O4)[C@H](C)O3)[C@@H](C)C=CC=C3CO[C@@H]4[C@H](O)C(C)=C[C@@H](C(=O)O1)[C@]34O)O2	–	7.57% (inactive)
CC(C)(C)c1ccc(S(=O)(=O)/C=C/C#N)cc1	–	-31.2% (inactive)
CC(C)NC[C@@H](O)c1ccc(O)c(O)c1	–	-101% (inactive)
C=C[C@@H]1CN2CC[C@@H]1C[C@H]2[C@H](O)c1ccnc2ccc(OC)cc12	inactive	–
CC(C)NC[C@H](O)COc1cccc2[nH]ccc12	–	2.46% (inactive)
NCCCS(=O)(=O)O	–	5.11% (inactive)
CNC(=O)[C@H]1O[C@@H](n2cnc3c(NCc4ccc(N)cc4)ncnc32)[C@H](O)[C@@H]1O	–	-18% (inactive)

Compound	outcome	activity change, positive = activation
S=C(S)OC1CC2CC1C1CCCC21 (stereo not given)	–	-13% (inactive)
CC(C)ON([C@@H](C(=O)NO)C(C)C)S(=O)(=O)c1ccc(-c2ccccc2)cc1	–	-6.03% (inactive)
O=P(O)(O)C(Cl)(Cl)P(=O)(O)O	inactive	–
C[C@@H](CN1CCC(Cc2ccccc2)CC1)[C@@H](O)c1ccc(O)cc1	–	39.5% (inactive)
CCNC(=O)[C@H]1O[C@@H](n2cnc3c(N)nc(NCCc4ccc(CCC(=O)O)cc4)nc32)[C@H](O)[C@@H]1O	inactive	–
O=C(O)c1cc([N+](=O)[O-])ccc1NCCCc1ccccc1	–	-15.5% (inactive)
O=C(Nc1cccc(C(=O)Nc2ccc(S(=O)(=O)O)c3cc(S(=O)(=O)O)cc(S(=O)(=O)O)c23)c1)Nc1cccc(C(=O)Nc2ccc(S(=O)(=O)O)c3cc(S(=O)(=O)O)cc(S(=O)(=O)O)c23)c1	–	-5.37% (inactive)
O=C(O)CC[C@@H](C(=O)O)N1C(=O)c2ccccc2C1=O	–	-102% (inactive)
CCCCCCCCc1ccc(-c2ccc(C(=O)O)cc2)cc1	–	2.57% (inactive)
CCCN(CC1CC1)c1nc(C)nc(Nc2c(Cl)cc(Cl)cc2Cl)c1Cl	–	-38% (inactive)
CC(COc1ccc(/C=C/c2ccccc2)cc1)[N+](C)(C)C (stereo not given)	inactive; inhibitor; fitted 3.7933 uM	–
CN(C)c1ccc(/C=C2\C(=O)Nc3ccccc32)cc1	inactive	–
O=C(O)CCCC[C@@H]1CCSS1	–	-19.2% (inactive)
COc1cc(SC)ccc1C(=O)N1CCC(Cc2ccccc2)CC1	–	19.4% (inactive)
CN1C2CC(OC(=O)[C@H](CO)c3ccccc3)CC1C1OC12 (stereo not given in full)	inactive	–
N=c1ccn2c(n1)O[C@H]1[C@H](O)[C@@H](CO)O[C@H]12	–	18.3% (inactive)
CN(C)c1nc(N)c(C(=O)N=C(N)N)nc1Cl	inactive	–
CCCCC/C=C\CC(O)/C=C/c1cccc(CC(O)CCCCO)n1 (stereo not given)	–	4.78% (inactive)
C[N+]1(C)CCC(OC(=O)C(c2ccccc2)c2ccccc2)CC1	inactive	–
Ic1ccc(N2CCN(Cc3c[nH]c4ncccc34)CC2)cc1	–	-44.7% (inactive)
